Reference: PubChem BioAssay AID602412 (Johns Hopkins Ion Channel Center, 2012)
This is one part of the list. Activity calls are given as the source filed them.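 The calls were made as follows: active = calcium signal rise, corrected for plate position, at least 3 library SD high, with starting brightness within 5 such deviations; inactive = the rest.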

Target: Mas-related G-protein coupled receptor member X1 (Homo sapiens) (UniProt Q96LB2)
Assay: activators of human MrgX1 calcium signaling – HEK293 cells, Fluo-4 calcium flux, confirmation (AID 602412)
Conditions: MrgX1-HEK293, Fluo-4 calcium fluorescence, FDSS; at 10 µM; active compounds read high

Chain of Mas-related G-protein coupled receptor member X1 (Homo sapiens) (Q96LB2 whole entry, looked up): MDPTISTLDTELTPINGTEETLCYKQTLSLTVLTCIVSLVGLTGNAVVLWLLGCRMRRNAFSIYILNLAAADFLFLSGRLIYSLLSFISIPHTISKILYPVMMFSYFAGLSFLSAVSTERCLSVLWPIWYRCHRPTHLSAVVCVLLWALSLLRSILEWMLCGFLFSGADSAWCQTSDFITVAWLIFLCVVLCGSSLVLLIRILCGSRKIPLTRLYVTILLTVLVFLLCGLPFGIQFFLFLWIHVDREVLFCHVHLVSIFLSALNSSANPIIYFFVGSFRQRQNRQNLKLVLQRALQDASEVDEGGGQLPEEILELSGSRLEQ

`CCCCC(=O)N/N=C/c1c(O)n(CC)c(=S)n(CC)c1=O` was tested, and the activation was 372% (active).
